The panel holds about 83,000 compounds, 20% with a hit somewhere; the sample as a whole holds those more often.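 Activity criterion: percent growth below 10, measured after cells in 96-well plates were exposed to a single compound concentration for 48 hours.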 A number with no mark means an inactive call. The source made the active and inactive calls.
Tested on: SNB-75 CNS
Experiment: NCI-60 one-dose screen, 48 h (100 = growth as untreated, 0 = no growth, -100 = all killed)
Conditions: 10 µM unless noted

Structure (SMILES) | growth
COc1cccc(/C=C2\COc3ccc(-c4ccccc4)cc3C2=O)c1 | 10.9%
CN1CCN(c2cc(F)c(NC3=C(Cl)C(=O)c4ncccc4C3=O)c(F)c2)CC1 | 38%
Cc1cc(NC(=O)c2cnc(N3CCN(CCOCCOCCOCCOCCC(=O)N[C@H](C(=O)N4C[C@H](O)C[C@H]4C(=O)N[C@@H](C)c4ccc(-c5scnc5C)cc4)C(C)(C)C)CC3)cn2)c2ncccc2c1 | 6.69% (active)
COc1ccc(-c2ncc(-c3ccccc3)[nH]2)cc1OC | 108%
O=C(CN1CCOCC1)Nc1ccc2ncnc(Nc3ccc(Oc4cccc(F)c4)c(Cl)c3)c2c1 | 79.5%
O=C1Nc2c(ccc(Cl)c2Cl)/C1=C/c1ccc(F)cc1 | 76.1%
COc1ccc(-c2nc(N/N=C/c3c[nH]c4ccccc34)nc(N3CCOCC3)c2C#N)cc1 | 61.6%
